# Bioassay records (PubChem)
# This is a sample that favours compounds with a hit; in the whole collection about 12% have one here.
# Sfp inh = blocks B. subtilis Sfp PPTase activity. Q9F4F7. Biochemical Sfp PPTase activity, qHTS. Potency, µM, without a hit: largest response in the series, negative = inhibition, most hits filed as inhibitors. hit rate 3.5% among 310,000;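 also: the enzyme is Sfp with the accession as filed and its product quenches rhodamine fluorescence; 0% = enzyme reaction without inhibitor and -100% = no enzyme wells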
#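 With Hepes-Na pH 7.6 buffer containing 10 mM MgCl2, Sfp (15 nM) modified BHQ-2-YbbR (12.5 uM) using rhodamine-CoA (5 uM). Two reads 30 minutes apart at 525/598 nm yielded each well's rate.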
# RORgamma inh = ROR gamma (mouse) transcription inhibition; P51450; Potency, µM (series often up to 53.6 µM), inactives show top-dose activity change, negative = inhibition, hits mostly inhibitors; hit rate 5.4% among 310,000; Drosophila S2 Gal4-RORgamma UAS-luciferase reporter, 20 h; also: nearly all actives have a fitted effect of over 60% in size
#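 Luciferase reporter read in Schneider cells carrying Gal4-RORγ (mouse) and UAS-Photinus luciferase; cells given compound 1 h before 700 uM copper sulfate induction, then incubated 20 h at ambient temperature.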
# Gal4-VP16 FLuc = inhibits Gal4-VP16 luciferase reporter, ROR gamma counter-screen; AID 2546; Potency, µM (series often up to 53.6 µM), inactives show top-dose activity, negative = inhibition, usual class: inhibitors; Drosophila S2 Gal4-VP16 UAS-luciferase, luminescence, 20 h; hit rate 3.5% among 310,000;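 also: Gal4-VP16 expression switched on by copper sulfate through the metallothionein promoter; nearly all actives have a fitted effect of over 50% in size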
# PLK1 PBD block = inhibitors of human PLK1 polo-box domain binding; P53350; Plk1 PBD binding of FITC phosphopeptide, fluorescence polarization; Potency, µM, inactives show max response, negative = inhibition, actives largely listed as inhibitors; hit rate 2.8% among 360,000; also: series mostly up to about 57 µM; nearly all actives have a fitted effect of over 65% in size
# Target sequence (P53350 whole entry, looked up, the tested form may be a part): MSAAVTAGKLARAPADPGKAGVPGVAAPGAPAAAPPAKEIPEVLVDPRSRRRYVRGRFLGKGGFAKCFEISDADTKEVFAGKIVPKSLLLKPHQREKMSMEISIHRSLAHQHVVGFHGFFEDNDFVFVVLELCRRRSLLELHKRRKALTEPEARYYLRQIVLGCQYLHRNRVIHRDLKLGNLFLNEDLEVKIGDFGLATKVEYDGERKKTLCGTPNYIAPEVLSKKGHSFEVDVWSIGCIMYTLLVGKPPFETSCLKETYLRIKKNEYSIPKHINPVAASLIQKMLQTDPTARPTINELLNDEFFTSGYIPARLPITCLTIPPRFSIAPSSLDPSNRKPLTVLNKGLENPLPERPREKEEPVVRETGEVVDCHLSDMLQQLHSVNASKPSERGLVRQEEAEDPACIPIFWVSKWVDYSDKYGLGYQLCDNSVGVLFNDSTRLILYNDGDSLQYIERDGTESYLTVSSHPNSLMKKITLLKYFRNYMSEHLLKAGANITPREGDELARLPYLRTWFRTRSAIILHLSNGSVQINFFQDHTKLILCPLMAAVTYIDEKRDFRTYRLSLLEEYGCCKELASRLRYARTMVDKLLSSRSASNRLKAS
# ALDH1A1 block = blocks purified human ALDH1A1 activity; P00352; Purified ALDH1A1, NADH fluorescence, propionaldehyde substrate; Potency, µM (titrated, usually from 75.3 µM), for the others: at the top dose activity, negative = inhibition, usual class: inhibitors; hit rate 7.3% among 220,000; AID 1030; active = well fitted inhibition curve with a large enough effect, not every such curve was filed as active; inconclusive = small, poorly fitted or top-dose-only effect, or another doubt; inactive = no such curve, though single readings can be large or run the other way;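 also: plate controls were no enzyme wells and a reference inhibitor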
# An asterisk follows results filed as active; ? = inconclusive; . = not tested or not shown; [ ] = another dose, or the depositor's remark. Unless noted, calls follow the shape of the dose curve; as a rule, active = well fitted curve in the direction sought with a large enough effect; inconclusive = small, poorly fitted or top-dose-only effect, or another doubt; inactive = no such curve, though single readings can be large; an effect the other way counts as inactive or inconclusive. Unless noted, % is scaled to controls: 0 for no effect and ±100 for the full control effect; potency is read from the fitted curve at half-maximal effect.
SMILES,Sfp inh,RORgamma inh,Gal4-VP16 FLuc,PLK1 PBD block,ALDH1A1 block
CC(C)(C)C(c1nc2ccccc2[nH]1)n1c(-c2ccsc2)nc2ccccc21 (stereo unspecified),.,.,.,-10%,.
CCn1c(CSc2ncccn2)nnc1SCC(=O)N1CCc2ccccc21,3%,12%,8%,-13%,20µM*
COc1ccc(N/N=C(\C#N)C(=N)SCc2ccccc2)cc1,-13%,?,16µM*,-4%,?
COc1cc(C)c(C(C)C)cc1S(=O)(=O)N1CCN(C)CC1,13%,-10%,8%,-7%,14µM*
O[C@@H]([C@H](O)[C@@H](O)CBr)[C@@H](O)CBr,.,-13%,6%,.,?
O=c1oc2ccccc2c(O)c1/C=N/c1ncccn1,-13%,5%,-4%,-11%,?
COc1ccc(C(=O)Oc2ccc3oc(=O)sc3c2)cc1,50µM*,-18%,3%,-24%,?
O=C(Nc1c(-c2ccc3c(c2)OCO3)[nH][nH]c1=O)c1cccc(C(F)(F)F)c1,.,.,.,-13%,.
Cc1cc(S(=O)(=O)ON2C(=O)c3ccccc3C2=O)ccc1F,11µM*,?,13µM*,6.7µM*,.
CCOc1ccc(CN2CCC(Cc3ccccc3)CC2)cc1,1%,-29%,-5%,-1%,.
COc1ccccc1/C=C/C=N/NC(=O)c1cc(-c2ccco2)[nH]n1,13µM*,11µM*,?,?,?
COCCNC(=S)N=Nc1c(O)[nH]c2ccc([N+](=O)[O-])cc12,13%,0.56µM*,-18%,-3%,?
CC1(C(=O)NS(=O)(=O)c2ccc(C#N)cc2)CCN1C(=O)CC1CCCCC1 (stereo unspecified),.,.,.,0%,.
O=C1NN=C2CCCCCCCCCCC12 (stereo unspecified),.,.,.,2%,.
COc1ccccc1/C=N/Nc1cc(C)nc(N2CCOCC2)n1,16%,8%,-4%,1%,.
Cc1cc(C(=O)COC(=O)c2ccc(O)cc2O)c(C)n1-c1ccccc1,.,.,.,5%,.
CC(=O)OC[C@@H]1O[C@@H](O/N=C2/C[C@@H](O)[C@@H](O)[C@@H]3[C@@H]4C(=O)N(C[C@@H]5CCCO5)C(=O)[C@H]4CC[C@@H]23)[C@H](OC(C)=O)[C@H](OC(C)=O)[C@@H]1OC(C)=O,-7%,1%[10 µM],-6%[10 µM],.,-2%[13.5 µM]
CCc1oc2ccccc2c1C(=O)c1cc(Br)c(O)c(Br)c1,-10%,2%,-6%,8.4µM*,-9%[13.5 µM]
CCc1nc2c(OCc3ccc(Cl)cc3)cccn2c1N(C)C(=O)c1ccc2c(c1)OCO2,.,.,.,-2%,.
CCOc1ccc(N2C(=O)C3Sc4[nH]c(=O)sc4C(c4ccc(OC)c(OC)c4)C3C2=O)cc1 (stereo unspecified),-27%,-25%,3%,-9%,.
COc1ccc(-c2cc(C(=O)O)c3c(C)nn(-c4ccccn4)c3n2)cc1,0%,1%,0%,-2%,?
Cc1cc(C(=O)COC(=O)c2ccc[nH]c2=O)c(C)n1-c1ccc(Br)cc1,-4%,-27%,0.4µM*,-8%,-3%
CCOC(=O)C1=NN(C(=O)c2cccc(Br)c2)C(O)(C(C)(C)C)C1 (stereo unspecified),12%,14µM*,?,.,?
N#Cc1c(Sc2ncc(C(F)(F)F)cc2Cl)nsc1C/C=N\OCc1ccccc1Br,-13%,28%,-27%,3%,10µM*
C=CCNC(=S)Nc1ccccc1,-8%,-126%,?,-7%,-2%
O=C(CCCOc1ccccc1)NCCc1nc2ccccc2[nH]1,12%,28%,1%,-16%,-9%
C=CCn1c(SCC(=O)c2ccc(CNC(C)=O)o2)nc2scc(C3CC3)c2c1=O,45µM*,1%,-23%,30µM*,?
O=C(CN1CCN(Cc2ccccc2)CC1)N/N=C/c1ccco1,18%,38%,-6%,-2%,?
CCC(=O)N(CCC(c1ccccc1)c1ccco1)Cc1cccs1 (stereo unspecified),50µM*,12%,10%,-22%,8.9µM*
Cc1nn(-c2ccccn2)c2c1C(=O)CC(C)(C)C2Br (stereo unspecified),-3%,9%,-3%,27µM*,.
